Assay outcomes: PubChem BioAssay, National Center for Advancing Translational Sciences (NCATS)
L3MBTL1 block: inhibitors of human L3MBTL1; AlphaScreen L3MBTL1–H3K9me1 peptide binding; Potency, µM (highest dose often 57.1 µM), for the others: top-dose activity, negative = inhibition, actives largely listed as inhibitors; 230,000 tested, 0.66% active; AID 485360; note: potency is the fitted concentration of half-maximal effect; % is set by controls: 0 for no effect and ±100 for the full control effect; nearly all actives have a fitted effect of over 60% in size
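L3MBTL1 (50 nM) pre-complexed 30 min with biotinylated H3(1-15)K9me1 peptide (75 nM), then compounds added for 30 min at room temperature; AlphaScreen streptavidin donor/nickel chelate acceptor beads (10 ug/mL final) read after 30 min dark incubation.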
HP1b binding inh: HP1-beta chromodomain-methylated histone interaction inhibition. P83916. AID 540317. 390,000 tested, 0.56% active. Potency, µM (titrated, usually from 114 µM), for inactives: top-dose activity change, negative = inhibition, actives largely listed as inhibitors. AlphaScreen HP1-beta / biotin-H3K9me3 peptide binding; note: potency is the fitted concentration of half-maximal effect; nearly all actives have a fitted effect of over 70% in size
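HP1-beta protein (50 nM final) preincubated 30 min at room temperature with biotinylated H3(1-18)K9me3 peptide (50 nM) in PBS pH 7.4, 0.01% Tween-20, then compound added for 30 min. AlphaScreen streptavidin donor/nickel chelate acceptor beads (10 ug/mL final), 30 min dark, luminescence read.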
G9a inh: inhibitors of human histone lysine methyltransferase G9a | Q96KQ7 | G9a H3K9 monomethylation, AlphaScreen, 2 h | Potency, µM (top dose mostly 102 µM), for inactives: top-dose activity, negative = inhibition, actives largely listed as inhibitors | 350,000 tested, 8.8% active; note: potency is the fitted concentration of half-maximal effect; % is set by controls: 0 for no effect and ±100 for the full control effect; nearly all actives have a fitted effect of over 75% in size
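Using a bead-based AlphaScreen, monomethylated H3K9 product from 2 h room-temperature reactions (G9a 20 nM, peptide 500 nM, SAM 20 uM) was detected with 0.5 ug/mL rabbit anti-H3K9me1 antibody.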
JMJD2A Tudor: JMJD2A Tudor domain (human) inhibition; 390,000 tested, 4.4% active; AlphaScreen JMJD2A-Tudor / H3K4me3 peptide binding; Potency, µM (top dose mostly 114 µM), for inactives: at the top dose activity change, negative = inhibition, most hits filed as inhibitors; O75164; note: potency is the fitted concentration of half-maximal effect; % is set by controls: 0 for no effect and ±100 for the full control effect; nearly all actives have a fitted effect of over 50% in size
BAZ2B inh: inhibitors of human BAZ2B bromodomain | Q9UIF8 | AlphaScreen BAZ2B-H3K14Ac peptide displacement | Potency, µM (highest dose often 114 µM), inactives show top-dose activity change, negative = inhibition, usual class: inhibitors | 360,000 tested, 4.4% active | AID 504333; note: potency is the fitted concentration of half-maximal effect; % is set by controls: 0 for no effect and ±100 for the full control effect; nearly all actives have a fitted effect of over 60% in size
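AlphaScreen luminescence quantifies BAZ2B engagement of H3K14Ac peptide; the protein and biotinylated peptide are both at 50 nM final, buffer PBS pH 7.4 with 0.01% Tween-20, all steps at room temperature.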
PI5P4Ka inh: PI5P4K alpha (human) kinase inhibition. P48426. PI5P4Kalpha enzyme, ADP-Glo luminescence, 60 min; active compounds read low. max response, %. 330,000 tested, 1.2% active; active = max response of -50% or lower; inconclusive = between -30% and -50%; inactive = -30% or higher; note: value at the top dose of about 77 µM; % is set by controls: 0 for no effect and ±100 for the full control effect
Target sequence (P48426 whole entry, looked up): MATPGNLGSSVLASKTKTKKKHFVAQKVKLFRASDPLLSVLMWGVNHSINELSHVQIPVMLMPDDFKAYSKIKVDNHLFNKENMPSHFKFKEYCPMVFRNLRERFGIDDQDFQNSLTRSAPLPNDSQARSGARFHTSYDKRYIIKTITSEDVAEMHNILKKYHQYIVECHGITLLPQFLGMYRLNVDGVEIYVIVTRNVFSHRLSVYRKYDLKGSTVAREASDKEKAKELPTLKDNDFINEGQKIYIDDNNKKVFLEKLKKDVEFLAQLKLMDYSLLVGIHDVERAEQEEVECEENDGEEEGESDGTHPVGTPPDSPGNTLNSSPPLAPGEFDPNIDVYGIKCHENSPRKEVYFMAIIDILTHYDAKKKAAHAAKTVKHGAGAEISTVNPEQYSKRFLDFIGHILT
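Human PI5P4Kalpha with substrate in 0.038 M HEPES pH 7.4, 0.28 mM EGTA, 0.1% CHAPS, 5% DMSO; reaction started with 5 microM ATP (final), 60 min at room temperature. ADP formed read by ADP-Glo luminescence.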
* marks the source's active call; other numbers are inactive results; u = inconclusive; x = not tested or not shown; [ ] = remark or other dose. This is a sample that favours compounds with a hit; in the whole collection about 11% have one here. Unless noted, calls come from the whole dose curve; as a rule, active = well fitted inhibition curve with a large enough effect; inconclusive = small, poorly fitted or top-dose-only effect; inactive = no such curve, though single readings can be large or run the other way.

SMILES | L3MBTL1 block | HP1b binding inh | G9a inh | JMJD2A Tudor | BAZ2B inh | PI5P4Ka inh
CCc1nn(CC(=O)NCc2ccccc2Cl)c(=O)c2cc3ccccc3n12 | x | 26% | -5%[59 µM] | -3% | 2% | x
O=C(Nc1nc2ccc(F)cc2s1)C1=COCCO1 | -9% | 26% | 50µM* | -7% | 1% | -14
O=C(Nc1ccccc1C(F)(F)F)c1ncoc1-c1ccco1 | x | 42% | 5%[59 µM] | -1% | -11% | x
CC(C)[C@H]1CN=C2N(C[C@H](C)NC(=O)CCC3CCCCC3)[C@H](Cc3ccc(O)cc3)CN21 | x | 0% | u | 79µM* | -5% | u
COc1cccc(-n2c(C)cc(/C=C3\C(=N)N4N=C(CC(=O)N5CCOCC5)SC4=NC3=O)c2C)c1 | x | 16% | -5% | -2% | 50µM* | 0
O=[N+]([O-])c1ccccc1/C=C/C=N/n1c(-c2ccc(Cl)cc2)n[nH]c1=S | -7% | -19% | 6.3µM* | u | u | -17
Cc1[nH]c2ccccc2c1NC(=O)CN1CCN(Cc2ccc3c(c2)OCO3)CC1 | -8% | x | 56µM* | x | -7% | x
c1ccc(CNc2nc(-c3cccnc3)cs2)cc1 | -1% | 17% | 50µM* | u | u | 0
COc1ccc(N=c2nc(-c3ccccc3)n(-c3ccc(C)cc3)s2)cc1 | x | -29%[57 µM] | x | -35%[57.1 µM] | x | x
O=C(CCCn1c(=S)[nH]c2ccsc2c1=O)Nc1ccc2c(c1)OCCO2 | -1% | 9% | 3.5µM* | -30% | -11% | -8
O=C1NN(c2ccccc2)C(=O)/C1=C\c1cccc(OC(=O)c2cccs2)c1 | x | 3% | u | u | 56µM* | u
O=C(CN1C(=O)CCC1=O)Nc1nc2c(F)cc(F)cc2s1 | x | 42% | x | -6% | x | -8
O=C(NC(=S)Nn1cnnc1)c1ccc(F)cc1Cl | x | u | 14µM* | -23% | u | -54*
COc1ccc(C(CCN2CCOCC2)c2c(OC)cc(OC)c3ccc(=O)oc23)cc1 (configuration not stated) | 1% | 11% | x | -15% | x | 1
O=C(Nc1ccc(Br)cc1)c1cc(Br)c(Br)s1 | x | x | -51%[12.7 µM] | x | x | x
CCn1c(=O)c([N+](=O)[O-])c(NCCN(C)C)c2ccccc21 | -4% | 29% | 56µM* | -11% | -29% | -2
Cc1ccc(C(C)C)c(OCC#CCN2CCOCC2)c1 | 3% | u | 7.9µM* | 22µM* | 50µM* | 1
Cc1ccccc1N/N=C/c1c(C)nc2ccccn12 | x | 10% | 35µM* | u | u | 6
CCCCn1c(N)c(N(CCC(C)C)C(=O)CSc2nncn2-c2ccccc2)c(=O)[nH]c1=O | 29% | 30% | 7.9µM* | -2% | u | -3
O=C(CN(c1ccccc1)S(=O)(=O)c1ccccc1)NCCSCc1ccco1 | -14% | -16% | u | 56µM* | 50µM* | u
N#C/C(=C\c1cc(Br)c(O)c(Br)c1)c1nc2ccccc2c(=O)[nH]1 | x | -18% | 3%[59 µM] | u | u | x
CC(C)(C)C1CCc2nc(NC(=O)c3cccc(Cl)c3)sc2C1 (configuration not stated) | x | 43% | -8%[59 µM] | -22% | -15% | x
C/C(=N/Nc1ccccc1[N+](=O)[O-])c1ccc([N+](=O)[O-])cc1 | x | 11% | -15%[2.33 µM] | -19% | u | 2
